Screening data from PubChem BioAssay.
PERK inhibitor = block of dimerizer-induced PERK translation repression, primary screen, PERK inhibitor project, CHO PERK-DD cells, SEAP luminescence, HTS | inhibition, % at 5.6 µM | 0.17% of 220,000 active | CHO PERK-DD fusion, SEAP luminescence translation reporter;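 active = inhibition above the mean inhibition of all tested compounds plus 3 SD, set separately per screening campaign, cut at about 2.9% in these data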;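 note: PERK kinase domain activated by AP20187 dimerizer at 100 nM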
PABP FP inh = PABP poly(A) RNA binding inhibitors, primary screen, biochemical, fluorescence polarization, uHTS; Polyadenylate-binding protein 1 (Homo sapiens), P11940; inhibition, % at 35 µM; 1% of 290,000 active; AID 2014, 2009;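 note: calls also rest on retests at 20 µM and on dose response follow-up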
PABP1 MLLE inh = inhibitors of PABP1 MLLE–PAM2 peptide binding, primary screen, biochemical, fluorescence polarization, FITC-PAM2, GST-MLLE | inhibition, % at 20 µM | 0.36% of 360,000 active; in the data active = inhibition above about 35%, passing the limit was not always enough
GRK2 inh = compounds blocking aptamer binding on GRK2 – biochemical, human GRK2, bead flow cytometry, HTS, primary screen | Beta-adrenergic receptor kinase 1 (Homo sapiens), P25098 | FAM-aptamer displacement from GRK2 | inhibition of aptamer binding, % at 10 µM | 0.59% of 330,000 active | AID 488847, 2010;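 active = inhibition of aptamer binding above 40%, roughly 3 SD of noise, on plates passing a quality check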;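 note: median bead fluorescence of bound FAM aptamer so fluorescent compounds give negative values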
eIF4H inh = human eIF4H binding inhibitors, primary screen, translation initiation inhibitor project, biochemical, uHTS, fluorescence polarization; Eukaryotic translation initiation factor 4H (Homo sapiens), Q15056; eIF4H fluorescence polarization binding assay; inhibition, % at 35 µM; 0.94% of 290,000 active; AID 2012, 2009;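 note: calls also rest on retests at 20 µM and on dose response follow-up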
Of the large screens only hits and unclear results are named; the others gave an inactive call; ! = not confirmed by another sample. This is a sample that favours compounds with a hit; in the whole collection about 1.9% have one here. Unless noted, the rule behind the calls is not given here.

CN(CC(=O)N1CCN(Cc2ccccc2)CC1)C(=O)Cc1cccc2ccccc12	none (no result: PERK inhibitor, PABP FP inh, eIF4H inh)
COc1ccc2c(c1OC)C(=O)OC2C1c2c(cc3c(c2OC)OCO3)CCN1C (stereo not given)	none
CCOC(=O)C1CCN(CC(=O)Nc2cc(S(=O)(=O)N3CCCCC3)ccc2Cl)CC1	none (no result: PERK inhibitor, PABP FP inh, GRK2 inh, eIF4H inh)
O=C(Oc1cccc2ccccc12)c1cc(Cl)nc2ccccc12	none
CC(=O)Nc1ccc(Nc2ccc3c4c(cc(=O)n3C)-c3ccccc3C(=O)c24)cc1	PABP1 MLLE inh 65
Cc1cc2c(NC(=O)Nc3ccc(F)cc3)cccc2nn1	PERK inhibitor 3.4
Oc1ccc(O)c(Cc2nc3ccccc3s2)c1	PABP FP inh 6.5, eIF4H inh 82.4
O=C(CNC(=O)c1ccccc1Cl)N/N=C/c1ccc2c(c1)OCO2	none (no result: PERK inhibitor)
COc1cc(/C=N\NC(=O)Cn2nnc3ccccc32)cc(OC)c1OC	none
CCC(=O)Nc1ccc(SC#N)cc1C	PABP1 MLLE inh 59
Cc1ccc(OC(=O)COc2ccccc2C)c(-n2nc3ccccc3n2)c1	PABP1 MLLE inh 53
COc1ccc(NC(=O)CSc2nc(O)c(Cc3ccccc3)c(=O)[nH]2)cc1	PABP1 MLLE inh 39.6
O=C(Cn1nnc2ccccc21)NNC(=O)c1ccccc1	none
COc1ccc(CC(N)c2csc(Nc3nc(C)cnc3C)n2)cc1 (stereo not given)	none (no result: PERK inhibitor, PABP FP inh, GRK2 inh, eIF4H inh)
CCC12OC(=N)C(C#N)(C1C)C(C#N)(C#N)C(c1ccccc1)O2 (stereo not given)	PABP FP inh 85, eIF4H inh inconclusive
CCOCCCNC(=O)CCc1ccc(-n2cnc3cccnc32)cc1	PABP FP inh inconclusive, eIF4H inh inconclusive (no result: PERK inhibitor)
COc1ccccc1Cc1c(-c2ccccc2)nc2c(C)cc(Br)cn12	none (no result: PERK inhibitor, PABP FP inh, GRK2 inh, eIF4H inh)
CC(C)NC(=O)CCCc1ccccc1	none
C=C(C)C(=O)Nc1cccc(C2=NOC3(C2)C[C@H](C(N)=O)N(C(=O)COc2ccc(Cl)cc2)C3)c1 (stereo not given in full)	PABP FP inh 49.6, GRK2 inh 97.0, eIF4H inh 85.9 (no result: PERK inhibitor)
O=C(CSc1ncn(-c2ccccc2)n1)Nc1ccc2c(c1)OCCO2	PABP1 MLLE inh 37
S=C(Nc1ccc2nc(-c3ccccn3)c(-c3ccccn3)nc2c1)N1CCCCC1	PABP FP inh 50 (no result: GRK2 inh)
CN(C)CCNC(=O)Cn1c(=O)c2cccn2c2ccc(F)cc21	none (no result: PERK inhibitor)
O=C(NCC1CCCN(Cc2ccc3c(c2)OCCO3)C1)c1ccc2c(c1)OCO2 (stereo not given)	none (no result: PERK inhibitor)
N#Cc1ccc(C(=O)N2CCCC(c3cc(C(=O)NCc4cccnc4)no3)C2)cc1 (stereo not given)	none (no result: PERK inhibitor, PABP FP inh, GRK2 inh, eIF4H inh)
CC1CCC(NC(=O)CCS(=O)(=O)c2ccc3c(c2)NC(=O)CS3)CC1 (stereo not given)	none (no result: PERK inhibitor)
COc1cccc(/C=c2\sc3nc(-c4cccs4)nn3c2=O)c1OC	none
Cc1cccc(/N=C/c2c(O)cc(C)oc2=O)n1	PABP FP inh 107, eIF4H inh 78
C/C=C\C(=O)Nc1cccc(C2=NOC3(C2)C[C@H](C(N)=O)N(C(=O)/C=C/CC)C3)c1 (stereo not given in full)	none (no result: PERK inhibitor)
NS(=O)(=O)c1ccc(-c2ccc(/C=C3\NC(=S)NC3=O)o2)cc1	eIF4H inh 78.8 (no result: PERK inhibitor)
O=C(COC(=O)c1cncc(Br)c1)NCc1ccccc1Cl	PABP FP inh 63
C=CCn1c(CSc2ccccc2[N+](=O)[O-])n[nH]c1=S	PABP FP inh 21, eIF4H inh 84 (no result: PERK inhibitor)
CCN1C(=O)[C@H]2[C@@H](c3ccc(OC)cc3)N[C@]3(CCCN(Cc4ccc(C)cc4)C3=O)[C@H]2C1=O	none (no result: PERK inhibitor, PABP FP inh, GRK2 inh, eIF4H inh)
CC(C)(C)OC(=O)C(Cc1ccc(OC(C)(C)C)cc1)NC(=O)CNC(=O)CNC(=O)OCc1ccccc1 (stereo not given)	eIF4H inh active
O=C(CSc1nnc(CNC(=O)c2ccccc2F)o1)Nc1ccc2c(c1)OCCO2	PABP1 MLLE inh 47
O=C(NCc1ccccc1)c1cc(C2CCCCN2S(=O)(=O)c2ccccc2)on1 (stereo not given)	none (no result: PERK inhibitor, PABP FP inh, GRK2 inh, eIF4H inh)
CC(C)C(=O)Nc1ncc(C(F)(F)F)cc1Cl	none
Cc1ccc(C)c(N2C(=N)S/C(=C\c3ccc(-c4ccccc4C(=O)O)o3)C2=O)c1	none
N#CC1=C(N)C(C#N)(C#N)C(c2cccnc2)C2CC(c3ccccc3)CC=C12 (stereo not given)	PABP FP inh 77, eIF4H inh inconclusive
O=C(COC(=O)C1CCN(S(=O)(=O)c2cc([N+](=O)[O-])ccc2Cl)CC1)Nc1ncc(Cl)cc1Cl	PABP FP inh 39.0, eIF4H inh 69.7
COc1ccc(NC(=O)C2Cc3c(-c4cccc(F)c4)ccnc3O2)cc1 (stereo not given)	none (no result: PERK inhibitor, PABP FP inh, GRK2 inh, eIF4H inh)
